GLP-1R inv ag: qHTS of GLP-1 Receptor Inverse Agonists (Inhibition Mode); Glucagon-like peptide 1 receptor (Homo sapiens), P43220; HEK293 GLP-1R CRE-luciferase, luminescence, 24 h; GLP-1R form is constitutively active; Potency, µM (highest dose often 38.3 µM), without a hit: at the highest dose activity change, negative = inhibition, hits mostly inhibitors; 410,000 tested, 1.6% active; AID 624417, 2012; further: on the % scale 0 is the no-effect control and ±100 the full control effect; nearly all actives have a fitted effect of over 55% in size
Target sequence (P43220 whole entry, looked up): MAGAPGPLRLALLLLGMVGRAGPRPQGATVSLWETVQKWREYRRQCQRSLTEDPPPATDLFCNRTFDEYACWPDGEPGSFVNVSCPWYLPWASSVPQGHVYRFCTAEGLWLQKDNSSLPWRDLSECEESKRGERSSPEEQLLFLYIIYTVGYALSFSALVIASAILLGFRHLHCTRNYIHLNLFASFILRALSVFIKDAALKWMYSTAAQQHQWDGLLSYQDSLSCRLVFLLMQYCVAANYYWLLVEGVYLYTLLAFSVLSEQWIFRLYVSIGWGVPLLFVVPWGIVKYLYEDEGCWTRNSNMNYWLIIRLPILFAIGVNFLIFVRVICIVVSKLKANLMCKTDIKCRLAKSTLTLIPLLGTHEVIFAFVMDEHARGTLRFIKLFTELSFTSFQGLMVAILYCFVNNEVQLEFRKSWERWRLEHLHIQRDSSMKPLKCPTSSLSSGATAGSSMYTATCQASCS
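HEK293 cells stably co-expressing constitutively active GLP-1R and a cAMP-responsive luciferase reporter were seeded in DMEM with 10% Nu serum, given compounds after 12 h, and incubated 24 h at 37 deg C. Luminescence was then read.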
RGS4 inhibitor: Inhibitors of Regulator of G Protein Signaling (RGS) 4: qHTS. Potency, µM (highest dose often 114 µM), inactives show at the highest dose activity change, negative = inhibition, most hits filed as inhibitors. 390,000 tested, 0.039% active. AID 504845, 2011. Transcreener GDP fluorescence polarization, RGS4-accelerated GTP hydrolysis; further: on the % scale 0 is the no-effect control and ±100 the full control effect; nearly all actives have a fitted effect of over 75% in size
Target sequence (P49798 whole entry, looked up): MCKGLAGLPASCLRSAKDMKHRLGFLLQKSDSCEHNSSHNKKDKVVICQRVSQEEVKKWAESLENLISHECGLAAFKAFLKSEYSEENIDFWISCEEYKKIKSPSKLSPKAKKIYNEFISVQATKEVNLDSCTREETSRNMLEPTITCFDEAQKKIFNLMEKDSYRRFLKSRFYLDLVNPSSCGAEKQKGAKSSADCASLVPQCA
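MLSMR compounds (23 nl, pin-transferred) preincubated 10 min at room temperature with a 500nM (2x) first reagent, then RGS4 at 900nM (2x) plus Transcreener GDP mix added; fluorescence polarization (620/688 nm) read before and after 90 min at 30 °C.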
HEK293 tox: qHTS of GLP-1 Receptor Inverse Agonists: Cytotox Screen; HEK293 cAMP-luciferase reporter cells, luminescence, 24 h; Potency, µM (highest dose often 38.3 µM), for the others: at the highest dose activity change, negative = inhibition, actives largely listed as inhibitors; 410,000 tested, 0.13% active; AID 624418, 2012;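 further: loss of luciferase light is scored as toxicity; on the % scale 0 is the no-effect control and ±100 the full control effect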
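Step one: seed cells (200 cells/uL, DMEM with 10% Nu serum, 1% pen-strep). Step two: 12-hour incubation at 37 deg C. Step three: pin 23 nL compound, incubate 24 hr. Step four: add luciferase reagent, read luminescence 12 min later.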
GLP-1R agonist: qHTS of GLP-1 Receptor Agonists | Glucagon-like peptide 1 receptor (Homo sapiens), P43220 | HEK293 GLP-1R CRE-luciferase, luminescence, 4-6 h; cells express a hypersensitive GLP-1R form | Potency, µM (series often up to 45.6 µM), for the others: top-dose activation, hits mostly activators | 380,000 tested, 0.007% active | AID 624172, 2012; further: % of control where 0% means no effect
PTHR1 agonist: qHTS for PTHR1 Agonists: Primary Screen; Parathyroid hormone/parathyroid hormone-related peptide receptor (Homo sapiens), Q03431; HEK293 GP2 PTHR1 cells, GloSensor cAMP luminescence, 1 h; Potency, µM (top dose mostly 115 µM), for inactives: at the top dose activation, hits mostly activators; 410,000 tested, 0.075% active; AID 743266, 2014; further: nearly all actives have a fitted effect of over 55% in size
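HEK-293-derived GP2 cells expressing PTHR1 and a GloSensor cAMP reporter, 3,000/well, plated overnight, given luciferin plus IBMX (each 0.5 mM as added) for 1 h at 37 °C, then compound for 1 h at 37 °C. Luminescence was read after 15 min at room temperature.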
Starred values were filed as active, the others as inactive; i = inactive; ? = inconclusive; . = not tested or not shown; ! = not confirmed by another sample; [ ] = remark or other dose. Sampled rows, rich in hits. Any-hit rate of the full collection: about 1.7%. The call rests on the fitted dose curve; in most records, active means well fitted curve in the direction sought with a large enough effect; inconclusive means small, poorly fitted or top-dose-only effect, or another doubt; inactive means no such curve, though single readings can be large; an effect the other way counts as inactive or inconclusive. Potency means the concentration at half of the fitted maximal effect.

SMILES	GLP-1R inv ag	RGS4 inhibitor	HEK293 tox	GLP-1R agonist	PTHR1 agonist
CN(C)C(=O)Oc1c(Cl)cc(Cl)c2ccccc12	11µM*	-18%	7%	-2%	-9%
CCCCOc1ccc(CCN)cc1Cl	1%	-15%	-6%	0%	i
c1ccc2c[n+](CCCCCCCCCC[n+]3ccc4ccccc4c3)ccc2c1	.	.	.	.	-27%[57.5 µM]
COc1ccc(OC)c(NC(=O)c2nc(S(=O)(=O)Cc3ccc(F)cc3)ncc2Cl)c1	?	?	?	.	i
O=C(CNC(=O)OCc1ccccc1)NCC(=O)Nc1ccc(Br)cc1C(=O)c1ccccc1	1%	11%	-2%	4%	-25%
Cc1cc(C)cc(NC(=O)CCCn2c3ccccc3c(=O)c3ccccc32)c1	3.5µM*	-9%	75%	.	i
CC[C@H](OC(C)=O)C(C[C@H](C)NC)(c1ccccc1)c1ccccc1	.	.	.	9%[96 µM]	.
COc1cc(NC(=O)c2cccc3c(-c4cccnc4)coc23)cc(OC)c1OC	?	.	?	-12%	-88%
O=C(CCl)Nc1cc(SCC(O)CO)cc([N+](=O)[O-])c1 (configuration not stated)	?	-29%	4µM*	8%	-46%
O=C(NC(=O)c1c(F)cccc1F)Nc1ccc(Cl)c(Oc2ncc(C(F)(F)F)cc2Cl)c1	.	.	.	-4%	.
CCCc1cc(C(=O)Nc2c(C)nn(Cc3ccc(Cl)c(Cl)c3)c2C)no1	10µM*	15%	?	.	-46%
O=C(CCN1CCN(CCO)CC1)N1c2ccccc2Sc2ccc(C(F)(F)F)cc21	-32%	?	-16%	-1%	-22%
Cc1nc(Nc2ccc(F)cc2)[nH]c(=O)c1CCC(C)C	7.9µM*	-23%	?	-13%	-41%
CN(C)C1(CNC(=O)c2ccc(NS(=O)(=O)c3ccc(Cl)c(Cl)c3)cc2)CCCCC1	?	5%	-5%	-4%	-11%
CCOc1ccc(C(C)=O)cc1COC(=O)c1ccc2c(c1)NC(=O)CS2	-16%	-25%	?	13%	-31%
CC(C)CCn1c(N)c(C(=O)OCC2CCCO2)c2nc3ccccc3nc21 (configuration not stated)	4µM*	-2%	254%	0%	-25%[57.5 µM]
CCNc1nc(NCC)nc(N/N=C(\C)c2ccc(OC)cc2)n1	?	27%	?	2%	i
CCC(=O)OC1[C@@H](N2CCCCC2)C[C@H]2[C@@H]3CC[C@H]4C[C@H](OC(C)=O)[C@@H](N5CCCCC5)C[C@]4(C)[C@H]3CC[C@]12C (some centres not stated)	.	.	.	0%	.
CCN(CC)S(=O)(=O)c1ccc(NN=C(C#N)C#N)cc1	?	-20%	-10%	-22%	-33%
CC12CCC(=O)CC1CCC1C2CCC2(C)C1CCC2(C)O (configuration not stated)	.	.	.	-7%	.
COc1cccc(C(=O)N/N=C(/c2ccccc2)c2ccccn2)c1	7.9µM*	19%	?	-7%	-4%
Cc1ccc(-c2n[nH]c3c2C(c2cccs2)N(c2ccc(Cl)cc2)C3=O)cc1 (configuration not stated)	7.9µM*	-13%	?	-13%	-61%
C1=CC2C3C=CC(C3)C2C1 (configuration not stated)	1%	2%	3%	18%	-32%
Cc1ccc2c(c1)[C@]13CCCC[C@@H]1[C@@H](C2)N(C)CC3	.	.	.	8%	.
Cc1[nH]c2ccc(OC(F)(F)F)cc2c1CCNCc1ccc(Cl)cc1	4µM*	-6%	?	5%	-22%
SMILES	GLP-1R inv ag	RGS4 inhibitor	HEK293 tox	GLP-1R agonist	PTHR1 agonist
COc1ccc(CNCCC(c2ccc(F)cc2)c2ccc(OC(C)C)cc2)cc1OC (configuration not stated)	4µM*	-25%	?	9%	i
CC(C)(C)c1csc(NC(=O)Nc2ccccc2)n1	10µM*	7%	6%	29%	-93%
CNCCCOc1ccc(Cl)cc1C(C)(C)C	3.5µM*	-10%	?	7%	i
COC(=O)C1=C(c2ccc(OC(F)(F)F)cc2)C[C@@H]2CC[C@H]1N2C(=O)NCc1ccc(F)cc1	?	15%	-9%	0%	-12%
CCOC(=O)N1CCC(NC(=O)c2ccc3c(c2)N(Cc2cccc(C)c2)C(=O)c2ccccc2S3(=O)=O)CC1	?	-15%	-16%	-4%	-21%
COc1cc(C2NCc3ccccc3-n3cccc32)ccc1O (configuration not stated)	10µM*	1%	-27%	-3%	-19%[57.5 µM]
c1ccc2c(c1)CSc1ccccc1C2C1=NCCN1 (configuration not stated)	?	-14%	-32%	-2%	i
Cc1ccccc1CN1CCCC(C(=O)Nc2ccc(-c3ccn[nH]3)cc2)C1 (configuration not stated)	?	18%	?	1%	i
CN1CC[C@@]2(C)c3cc(O)ccc3N(C)C12 (some centres not stated)	.	21µM*	.	.	.
N#CC(C#N)=NNc1ccc([N+](=O)[O-])cc1	2.2µM*	-22%	?	-10%	-1%
O=C1CC(=O)N(c2cccc(C(F)(F)F)c2)C(=O)N1	4%	-51%	18%	-1%	-1%
COC(=O)C1=C(c2cccc(OCc3ccccc3)c2)C[C@@H]2CC[C@H]1N2C(=O)NCc1cccc(OC)c1	?	3%	11%	-4%	-18%
Fc1ccc(C2=CCN(C(c3ccc(Cl)cc3)c3nnnn3Cc3ccccc3)CC2)cc1 (configuration not stated)	5.6µM*	0%	1%	8%	-3%
C[C@@H]1C[C@@H]([C@H](O)CC2CC(=O)NC(=O)C2)C(=O)[C@@H](C)C1	0.79µM*	6%	-38%	-19%	i
S=C=Nc1cccc(C2(N3CCCCC3)CCCCC2)c1	8.9µM*	-5%	?	20%	i
CN(C)C1(CNC(=O)Nc2ccc(Cl)c(Cl)c2)CCCCC1	4µM*	6%	?	-4%	i
CCc1ccc(NC(=O)c2ccc(F)c(S(=O)(=O)N3CCC4(CC3)OCCO4)c2)cc1	?	17%	2%	.	-94%
COC(=O)C1(C(=O)OC)C[C@H](c2ccc(OC)cc2)N(Cc2ccccc2OC)[C@@H]1c1cccs1	10µM*	.	1%	.	-14%

Screening results (PubChem)
